An excerpt weighted towards active compounds, which were near 2.8% of everything screened.
Peg3 promoter – inhibitors of Peg3 promoter. 360,000 compounds, 1.7% hits. inhibition, % at 20 µM. HeLa PEG-Prom luciferase reporter, luminescence, overnight. AID 588405;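 active means inhibition of at least 50% at 20 µM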
Shn3 inh set2 – reduces Shn3 3'UTR luciferase signal in osteoblasts; 360,000 compounds, 0.52% hits; Clone20 osteoblast Shn3 3'UTR firefly luciferase, 24 h; AID 588674; inhibition, % at 12.5 µM;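 active means mean inhibition of at least 75% with every replicate also reaching 75%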;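 further: 0% = median of neutral control wells and 100% = pilot-screen positive control compound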
TRPM1 prom inh – MITF TRPM1 promoter inhibition in SK-MEL-5 cells | SK-MEL-5 TRPM1 promoter luciferase, 24 h | inhibition, % at 12.5 µM | 330,000 compounds, 0.83% hits;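 active means mean inhibition across replicates of 60% or more, whatever share of single replicates reaches that level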
KKLEB cytotox – counter-screen for CF NF-kB inhibitors: cytotoxicity. KKLEB CF airway cells viability, ATPlite luminescence, overnight; hits give low values; cells stimulated with P. aeruginosa culture filtrate. activity change (cytotoxicity), % at 5 µM. 360,000 compounds, 0.36% hits;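 active means corrected activity change at or below -50% at 5 µM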
HIF-2a block – blocks HIF-2a reporter activity | 360,000 compounds, 0.72% hits | 786-0 RCC cells HIF-2a reporter, luciferase luminescence, overnight | inhibition, % at 18.8 µM | AID 624352;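 active means inhibition of the luminescence signal of 40% or more relative to plate controls, in a single-dose primary screen at 18.75 µM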
CF NFkB block – inhibitors of cystic fibrosis induced NF-kB; KKLEB NF-kB-GFP reporter, PAF-induced, GFP fluorescence overnight; inhibition, % at 5 µM; 360,000 compounds, 0.86% hits;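 active means at least 50% inhibition at 5 µM, scaled per plate between neutral and stimulator controls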;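 further: PAF is a Pseudomonas aeruginosa culture filtrate used as stimulus; plate controls were PAF-stimulated DMSO wells for no effect and unstimulated DMSO wells for full effect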
Mdm2 MdmX conf – confirmation of inhibitors of human Mdm2/MdmX interaction, set 2; shares compounds with HIF-2a block; SaOS-2 split-luciferase Mdm2/MdmX complementation, luminescence; inhibition, % at 8 µM; 740 compounds, 99% hits; AID 504601;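 active means mean inhibition of the luminescence signal across two replicates at or above 26 percent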
Target sequence (O15151 whole entry, looked up): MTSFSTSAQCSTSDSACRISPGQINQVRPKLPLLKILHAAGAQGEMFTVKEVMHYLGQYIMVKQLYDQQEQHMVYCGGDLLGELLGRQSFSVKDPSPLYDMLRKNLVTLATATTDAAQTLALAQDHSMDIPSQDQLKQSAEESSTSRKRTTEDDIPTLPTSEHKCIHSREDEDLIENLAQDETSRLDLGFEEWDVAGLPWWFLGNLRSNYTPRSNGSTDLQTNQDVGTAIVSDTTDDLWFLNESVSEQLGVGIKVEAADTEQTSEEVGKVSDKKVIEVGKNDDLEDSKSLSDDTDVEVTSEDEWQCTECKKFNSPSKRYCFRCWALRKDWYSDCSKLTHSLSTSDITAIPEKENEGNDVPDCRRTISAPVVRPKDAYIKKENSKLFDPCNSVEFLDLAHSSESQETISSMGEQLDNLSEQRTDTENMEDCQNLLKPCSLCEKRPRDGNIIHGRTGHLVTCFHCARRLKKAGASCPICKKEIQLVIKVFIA
Target sequence (Q00987 whole entry, looked up): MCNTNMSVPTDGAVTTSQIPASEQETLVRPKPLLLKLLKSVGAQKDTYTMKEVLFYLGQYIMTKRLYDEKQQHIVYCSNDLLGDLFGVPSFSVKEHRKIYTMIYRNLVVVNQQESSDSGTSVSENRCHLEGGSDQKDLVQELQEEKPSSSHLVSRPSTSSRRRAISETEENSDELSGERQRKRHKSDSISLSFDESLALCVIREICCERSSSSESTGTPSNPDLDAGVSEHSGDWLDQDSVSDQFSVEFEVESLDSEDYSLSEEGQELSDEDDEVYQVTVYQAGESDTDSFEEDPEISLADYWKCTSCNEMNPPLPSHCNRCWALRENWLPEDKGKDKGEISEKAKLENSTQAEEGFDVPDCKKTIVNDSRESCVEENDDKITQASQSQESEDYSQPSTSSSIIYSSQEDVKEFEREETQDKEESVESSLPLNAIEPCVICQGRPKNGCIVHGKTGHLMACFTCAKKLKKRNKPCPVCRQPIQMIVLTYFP
HIF-2a conf – HIF-2a inhibition, single concentration confirmation | shares compounds with HIF-2a block | 786-0 RCC cells, HIF-2a luciferase reporter luminescence, overnight | inhibition, % at 18.8 µM | 1,800 compounds, 56% hits | AID 651580;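 active means mean inhibition across four replicates of at least 40 percent at the single tested concentration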
HIF-1a cs – inhibits HIF-1a reporter, a counter-screen for HIF-2a inhibitors; shares compounds with HIF-2a block; MiaPaCa-2 HIF-1a luciferase reporter, desferoxamine, overnight; inhibition, % at 18.8 µM; 1,800 compounds, 72% hits;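 active means mean inhibition of the reporter signal across four replicates at the single tested dose of 50% or more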
* hit, by the source's call; ? = inconclusive; . = no result shown; ! = not active in a repeat.

SMILES	Peg3 promoter	Shn3 inh set2	TRPM1 prom inh	KKLEB cytotox	HIF-2a block	CF NFkB block	HIF-2a conf	HIF-1a cs	others
N#CC(c1cccc(Cl)c1)c1ccc2c(C(F)(F)F)cc(C(F)(F)F)nc2n1 (stereo not given)	57*	88*	74*	-60*	14	53*	.	.	Mdm2 MdmX conf=102*
O=c1cc(-c2ccccc2)oc2ccc3ccccc3c12	43	63	.	-67*	51*	-67	70*	57*
Nc1cc2ccncc2c2ccccc12	-5	10	-6	-6	23	65*	.	.	Mdm2 MdmX conf=90*
Cn1cc([N+](=O)[O-])c(C(=O)Nc2cc(Oc3ccccc3)cc([N+](=O)[O-])c2)n1	104*	96*	82*	-29	95*	78*	63*	108*
COc1ccc(/C=C/c2c([N+](=O)[O-])c(=O)n(C)c(=O)n2C)c(OC)c1	3	-30	3	3	30	22	.	.
Cn1c(/C=C/c2ccc(Cl)cc2)c([N+](=O)[O-])c(=O)n(C)c1=O	15	-4	?	6	63*	27	44*	18
O=[N+]([O-])c1cc(Cl)ccc1Sc1cccc2cccnc12	5	-2	20	-6	-14	4	.	.
CN1CCN(C(=O)c2ccc(-c3cnn(C)c3)c3ccoc23)CC1	8	-2	.	7	-18	-13	.	.
NC(N)=Nc1nc(-c2ccccc2)c2cc(F)ccc2n1	88*	56	3	16	40*	-108	16	79*
Cc1nc(NC2=NCN(CCCN3CCOCC3)CN2)nc2c(C)cccc12	11	7	35	7	4	-46	.	.	Mdm2 MdmX conf=66*
CCOC(=O)NC(=O)COC(=O)CCCSc1nc2ccccc2s1	5	10	15	7	59*	-1	76*	44
CCOC(=O)CNS(=O)(=O)c1cc(-c2n[nH]c(=O)c3ccccc23)ccc1C	7	-11	8	1	15	12	.	.
CCOc1ccc(OCC(O)CNC2CCN(Cc3ccccc3)CC2)cc1 (stereo not given)	10	-10	0	-7	16	11	.	.
COCC(C)n1c(C)cc(C(=O)COC(=O)c2cnc(Cl)c(Cl)c2)c1C (stereo not given)	16	4	7	4	8	-10	.	.
CCN1C(=O)CSc2ccc(C(=O)NC3CCCCC3)cc21	-3	-3	-7	2	-11	-2	.	.
O=c1oc2ccccc2cc1-c1ccc(O)cc1	-223	-50	-37	-12	-197	4	.	.
O=C(CCC(=O)c1ccccc1)NC1CCCN(Cc2ccccc2F)C1 (stereo not given)	23	1	-11	2	14	-21	.	.
N#Cc1c(NC(=O)CCCC(=O)O)sc2c1CCCCC2	-157	24	31	-8	63*	-9	67*	18
CCC(C)N(C(=O)COC(=O)c1cc([N+](=O)[O-])ccc1N)C1CCS(=O)(=O)C1 (stereo not given)	0	17	6	9	3	-16	.	.
CCN1C[C@@H]2[C@@H]3C(=O)N(C)C(=O)[C@@H]3[C@](C)(C1=O)N2C(=O)c1ccc(C)cc1	-8	-2	-8	8	9	-23	.	.
N#CC1(NC(=O)COC(=O)c2cccc(-n3cnnn3)c2)CCCCC1	-3	-23	3	5	18	-5	.	.
CCOc1ccc2nc(SCc3ccc(CC(=O)O)cc3)c(C#N)cc2c1	13	-1	1	-3	83*	16	89*	57*
COc1cc2nc(N3CCN(c4cc(C)ccc4C)CC3)nc(N)c2cc1OC	102*	94*	12	-47	39*	3	-9	102*	Mdm2 MdmX conf=103*
COc1cccc(NC(=O)C2CCCN2C(=O)Nc2ccccc2)c1 (stereo not given)	12	3	-7	0	-2	-4	.	.
Cc1cc(Br)ccc1NC(=O)CNC(=O)CN1C(=O)NC2(CCCCCC2)C1=O	11	-9	-8	0	10	0	.	.
SMILES	Peg3 promoter	Shn3 inh set2	TRPM1 prom inh	KKLEB cytotox	HIF-2a block	CF NFkB block	HIF-2a conf	HIF-1a cs	others
Cc1cccn2c(=O)nc(SCC(=O)N3CCC(C)CC3)nc12	-1	2	1	-6	6	16	.	.
Cn1c(/C=C/c2ccc(Cl)cc2Cl)c([N+](=O)[O-])c(=O)n(C)c1=O	103*	?	.	22	69*	32	41*	106*
CC1CCc2c(sc(NC(=O)CSc3ncn[nH]3)c2C#N)C1 (stereo not given)	38	50	62*	-4	91*	3	95*	90*
FC(F)(F)c1nnc(-c2ccccc2)nc1Sc1ccccc1	72*	38	20	-10	78*	11	19	67*
CCOc1ccccc1C(=O)NCC(=O)OCCOc1cccc(Cl)c1	-15	2	1	7	10	-32	.	.
c1ccc(-n2nnnc2Sc2ncnc3sc4c(c23)CCCC4)cc1	68*	?	63*	-52*	41*	82*	15	62*
CCOc1ccc(C(=O)Nc2nnc(SCC(=O)NCC3CCCO3)s2)cc1 (stereo not given)	21	7	48	-36	55*	15	59*	-1
CCOc1ccc(OCC)c(NC(=O)Cn2c(C)nc3ccccc3c2=O)c1	16	2	3	-4	10	10	.	.
Cc1ccsc1C(=O)N1CCCCCC1(C)C(=O)NCC(C)C (stereo not given)	2	14	.	9	7	-8	.	.
O=C(C(=Cc1ccc(F)cc1)C(=O)c1ccccc1)c1ccccc1	100*	0	.	-7	85*	37	43*	102*
O=C1CCCC2=C1C(c1ccncc1)c1c(nc(SCc3ccccc3Cl)[nH]c1=O)N2 (stereo not given)	20	-10	-2	9	19	0	.	.
CC(C)c1ccc(/C=C(\c2nc3ccccc3[nH]2)S(=O)(=O)c2ccccc2)cc1	104*	92*	87*	-68*	90*	93*	98*	104*	Mdm2 MdmX conf=103*
C/C(=N\NC(=O)c1cccc(S(=O)(=O)N2CCCC2)c1)c1ccc(F)cc1	-4	-38	-7	-8	0	-6	.	.
O=C1c2ccc3c4c(ccc(c24)C(=O)N1c1cccc(O)c1)CC3	-21	-18	-1	4	16	-148	.	.
CC(C)Oc1ccc(C(CC(=O)O)NC(=O)C(Sc2ccccc2)c2ccccc2)cc1 (stereo not given)	3	-1	-7	-2	9	-1	.	.

From PubChem BioAssay
